RGS12 GoLoco inh: inhibitors of human Gai1-RGS12 GoLoco interaction (red fluorophore); Gai1:RGS12 GoLoco peptide FP, rhodamine, 10 min; Potency, µM (titrated, usually from 61.6 µM), inactives show at the top dose activity, negative = inhibition, hits mostly inhibitors; hit rate 0.44% among 230,000; active = well fitted inhibition curve with a large enough effect, not every such curve was filed as active; inactive = no such curve, though single readings can be large or run the other way; also: nearly all actives have a fitted effect of over 30% in size
TRb SRC2 PPI: inhibitors of human thyroid hormone receptor beta-SRC2 interaction. P10828. TRbeta-SRC2 peptide binding, fluorescence polarization; receptor liganded with 1 µM T3. Potency, µM (series often up to 106 µM), for the others: top-dose activity change, negative = inhibition, most hits filed as inhibitors. hit rate 0.065% among 280,000. AID 1469;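 also: plate controls were bound peptide for no effect and peptide without receptor for full effect; nearly all actives have a fitted effect of over 50% in size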
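Polarization signal, normalized between peptide-alone and full complex controls, measured compound effects on T3-liganded human TRb LBD (0.6 uM) binding 20 nM Texas Red SRC2 peptide after 5 hr.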
KAT2A inh: blocks human GCN5L2 histone acetyltransferase; Potency, µM (doses to about 58.9 µM), for inactives: top-dose activity change, negative = inhibition, most hits filed as inhibitors; GCN5L2 HAT assay, ThioGlo1 CoA-SH fluorescence; AID 504327; hit rate 0.21% among 390,000
Target sequence (Q92830 whole entry, looked up): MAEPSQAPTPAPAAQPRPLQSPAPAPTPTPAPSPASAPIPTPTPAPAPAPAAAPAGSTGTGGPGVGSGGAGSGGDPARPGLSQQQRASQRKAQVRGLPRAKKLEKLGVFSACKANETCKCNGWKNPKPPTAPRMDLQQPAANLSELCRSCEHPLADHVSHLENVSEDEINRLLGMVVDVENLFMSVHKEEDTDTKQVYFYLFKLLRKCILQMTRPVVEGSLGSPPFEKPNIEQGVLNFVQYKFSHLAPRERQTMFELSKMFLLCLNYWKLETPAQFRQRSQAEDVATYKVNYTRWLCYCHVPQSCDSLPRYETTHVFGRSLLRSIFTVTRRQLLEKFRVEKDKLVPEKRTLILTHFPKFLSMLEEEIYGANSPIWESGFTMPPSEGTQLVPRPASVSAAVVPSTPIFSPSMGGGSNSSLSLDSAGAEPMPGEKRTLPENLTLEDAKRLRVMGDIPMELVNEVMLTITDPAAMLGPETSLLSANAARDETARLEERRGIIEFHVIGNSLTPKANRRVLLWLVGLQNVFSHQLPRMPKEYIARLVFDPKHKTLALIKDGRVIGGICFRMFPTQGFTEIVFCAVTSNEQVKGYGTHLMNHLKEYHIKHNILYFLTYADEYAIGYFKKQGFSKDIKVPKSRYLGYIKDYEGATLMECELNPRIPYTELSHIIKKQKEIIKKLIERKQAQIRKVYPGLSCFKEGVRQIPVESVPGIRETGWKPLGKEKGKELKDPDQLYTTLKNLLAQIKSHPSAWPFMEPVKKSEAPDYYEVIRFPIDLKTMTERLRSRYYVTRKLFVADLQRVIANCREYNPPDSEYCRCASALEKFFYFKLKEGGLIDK
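Enzyme at 20nM final was mixed with library compounds for 15 min at room temperature. Peptide H3(1-25) at 75uM, acetyl-CoA at 70uM and ThioGlo1 at 50uM were then added. Plates were read immediately and after 20 min (Ex340nm/Em540nm).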
VDR inh: blocks the human vitamin D receptor; VDR-SRC2-3 peptide fluorescence polarization, 2 h; P11473; Potency, µM, for the others: max response, negative = inhibition, usual class: inhibitors; hit rate 0.93% among 400,000
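Signal is fluorescence polarization, reporting how far test compounds block the interaction of VDR with the SRC2-3 coregulator peptide after a 2 h room-temperature incubation.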
TexasRed fluor: Texas Red fluorescence interference in TRb-SRC2 counter-screen | Potency, µM (highest dose often 106 µM), inactives show at the highest dose fluorescence change, negative = quenching | TRb/SRC2 Texas Red total fluorescence interference | hit rate 0.29% among 280,000; active = well fitted curve in either direction with a large enough effect; inconclusive = small, poorly fitted or top-dose-only effect
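Human TRb ligand-binding domain at 0.6 uM with 20 nM Texas Red SRC2 peptide in Tris buffer containing 1 uM T3 and 5% DMSO, incubated with compound 5 h at ambient temperature. Total fluorescence (555/632 nm) calculated as parallel + 2 × perpendicular.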
* = called active by the depositor; ? = inconclusive; . = no result shown; ! = a repeat was not active; [ ] = dose if it differs, or a comment. Rows were chosen to be rich in hits. Some 1.2% of all compounds tested hit in one or more screens of this group. Unless noted, calls follow the shape of the dose curve; as a rule, active = well fitted curve in the direction sought with a large enough effect; inconclusive = small, poorly fitted or top-dose-only effect, or another doubt; inactive = no such curve, though single readings can be large; an effect the other way counts as inactive or inconclusive. Unless noted, % is scaled to controls: 0 for no effect and ±100 for the full control effect; potency is read from the fitted curve at half-maximal effect.

SMILES	RGS12 GoLoco inh	TRb SRC2 PPI	KAT2A inh	VDR inh	TexasRed fluor
COc1ccc(-c2nn3c(-c4cc(-c5ccccc5)n[nH]4)nnc3s2)cc1OC	.	.	.	-9%	.
CC[n+]1c(/C=C/Nc2ccccc2)sc2ccccc21	222%	?	-5%	21%	45µM*[fluorescent]
CC(C)c1ccc(C2CC(=O)N3CN(Cc4ccco4)CSC3=C2C#N)cc1 (configuration not stated)	-11%	6%	?	40µM*	-3%
O=C1C(=C(I)I)c2ccccc2-c2ccccc21	.	.	.	35µM*	.
C1CCCNCC1	22µM*	8%	.	.	-2%
CCCN1CNc2c(c(=O)[nH]c(=S)n2CCc2ccc(Cl)c(Cl)c2)C1	.	.	.	-16%	.
CCCN1C(=O)/C(=C/c2ccncc2)SC1=S	16%	15%	3%	?	-2%
c1nc(SSc2ncnc3nc[nH]c23)c2[nH]cnc2n1	.	.	.	25µM*	.
CCC(C)(C)NC(=O)c1ccc(Sc2nncn2C)c([N+](=O)[O-])c1	2%	-3%[53 µM]	0%	-7%	-1%[53 µM]
Cc1ccc(Cl)cc1N1CCN(C(=O)Cn2nc(C)n3c(cc4sccc43)c2=O)CC1	.	-9%	-11%	-16%	79µM*[quencher]
NS(=O)(=O)c1ccc(-c2ccc(C=O)o2)cc1	4%	7%	-9%	-2%	-2%
Cc1nn(C)cc1C1C2=C(CC(C)(C)CC2=O)N(c2ccccc2)C2=C1C(=O)CC(C)(C)C2	-1%	-5%	-2%	0%	1%
O=C(O)c1ccc(NC2=C(Cl)C(=O)c3ccccc3C2=O)cc1	-14%	7%	-17%	?	-5%
FC(F)(F)c1cc(NC(=S)NC(c2ccccc2)c2ccccc2)cc(C(F)(F)F)c1	3%	4%	.	-21%	-1%
Cc1[nH]n(-c2ccccc2)c(=S)c1C=Nc1cccc([N+](=O)[O-])c1	13µM*	3%	10µM*	22µM*	0%
Cn1c(=O)c2c([nH]c(=S)n2CCCc2ccccc2)n(C)c1=O	.	.	11µM*	79µM*	.
COc1ccc(N2CCCC2)c(NC(=O)c2ccc([N+](=O)[O-])o2)c1	.	.	-7%	79µM*	.
CCn1ccc2cc(OC)ccc2c1=S	9%	-14%	-7%	-7%	-3%
CCCn1c(SCC(=O)N2CCCCC2)nnc1C(C)C	13%	0%	-5%	79µM*	-6%
CCCCc1ccc(/C=C2\C(=O)c3ccccc3C(O)=C2C(=O)OCC)cc1	-148%	-4%	?	.	3%
Cc1cc(C)c(S(=O)(=O)/N=C2/C=C(Sc3ncn[nH]3)C(=O)c3ccccc32)cc1C	-49%	-4%	11µM*	?	-3%
COc1ccc2nc(NC(=O)c3cc(=O)c4ccccc4o3)sc2c1	.	10%	-9%	8%	9%
CN(C)C(=O)c1ccc(-c2nc(Nc3ccccc3)c3ccccc3n2)cc1	8%	.	?	40µM*	.
Cc1c(C)c2c(OCC(=O)N3CCC(C(=O)NCC(C)C)CC3)cc3c(c2oc1=O)CCC(C)(C)O3	.	.	-8%	-2%	.
CCc1nn(-c2ccccc2)c2nc(-c3ccccc3OC)c3cc(OC)c(OC)cc3c12	.	-14%	2%	6%	0.14µM*[quencher]
SMILES	RGS12 GoLoco inh	TRb SRC2 PPI	KAT2A inh	VDR inh	TexasRed fluor
COc1cc(/C=C2/C(=O)NN(c3cccc(Cl)c3)C2=O)cc(OC)c1O	.	.	-8%	79µM*	.
Cc1ccc(C)c(N2CCN(c3ncnc4c3nc3n4CCCC3)CC2)c1	.	-7%	-22%	10%	20µM*[quencher]
COc1ccc2ccccc2c1C1CC(=O)N2CN(C3CCCCC3)CSC2=C1C#N (configuration not stated)	-9%	22%	-27%	89µM*	-5%
O=C1C=CC(=O)C2=C1C1c3ccccc3C2c2ccccc21	18µM*	-3%	.	.	-1%
Cc1nc(C(Cl)(Cl)Cl)nc2[nH]ccc(=O)c12	3%	1%	21%	18µM*	0%
Cn1c(-c2ccccc2)c(C(=O)CCl)c2ccccc21	4%	-11%	-17%	71µM*	-7%
Cc1ccc(S(=O)(=O)N2CCOCC2)cc1NC(=O)COc1ccc(C(=O)c2ccccc2)cc1	.	.	-3%	89µM*	.
CN(C)c1ccc(-c2cc(N(C)Cc3ccco3)ncn2)cc1	5%	.	-15%	?	.
COc1ccc(-c2cn3c(n2)sc2cc(C(=O)Nc4cc(OC)cc(OC)c4)ccc23)cc1	.	-15%	-7%	-5%	0.0007µM*[quencher]
CCC[N+](C)(C)C(C)C(OC(C)=O)c1ccccc1 (configuration not stated)	7.9µM*	-4%	-9%	11%	-1%
O=C1/C(=C\c2cccc(O)c2O)SC(=S)N1Cc1ccccc1	.	.	20µM*	-29%	.
Cc1ccc(-n2nc3c(c2NC(=O)c2cccs2)CSC3)cc1	2%	1%	3.5µM*	9%	-6%
COCCn1c(=O)c(-c2cc(F)cc(F)c2)nc2cnc(N3CCN(C)CC3)nc21	1%	.	-18%	-4%	.
CC(C)Oc1ccc(CNC(=O)CN2C(=O)c3cccnc3Oc3ccc(Cl)cc32)cc1	.	-1%	-11%	8%	20µM*[quencher]
COc1cc(/C=C(/C#N)c2nc3ccccc3[nH]2)ccc1OCC(=O)Nc1ccccc1C	8%	?	25%	?	2%
C=C1C(=O)[C@]23[C@H](O)[C@H]1CC[C@H]2[C@@]12COC3(O)[C@H](O)[C@@H]1C(C)(C)CC[C@@H]2O	-4%	-3%	1%	7.1µM*	0%
Cc1cc(C)c2c(SCc3ccc(Cl)cc3Cl)nc(N)nc2n1	5%[14.2 µM]	.	.	.	.
CCCCCCCCCCCCCCC(=O)OC	.	1%[201 µM]	.	.	-2%[201 µM]
COC(=O)c1ccc(NC(=O)N2CCC(CN3CCc4ccccc4C3)CC2)cc1	.	-30%	-3%	21%	112µM*[quencher]
COc1ccccc1NC(=O)CSC(N)=O	14%	1%	-2%	22µM*	0%
CC(NC(=O)Cc1ccccc1)c1ccccc1 (configuration not stated)	.	.	2%	15%	.
O=C(O)c1ccc2c(ccc3nn(-c4ccc(/C=C/c5ccc(-n6nc7ccc8cc(C(=O)O)ccc8c7n6)cc5[S+](=O)([O-])[O-])c([S+](=O)([O-])[O-])c4)nc32)c1	.	.	.	-20%	.
